Measurements from PubChem BioAssay AID1159580 (chemical genetic matrix, 2015).
Out of some 5,500 compounds screened, about 2,000 (36%) were called active. Another 18% or so got no clear call; they are omitted. No stated cut-off is given here; in the data, active means normalized growth mostly below about 0.91 (no sharp cut-off); inconclusive means no clear call, values can overlap the other calls; inactive means mostly above about 0.92. Some of the results follow.

Assay: chemical genetic growth profiling, strain panel (AID 1159580);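 further: tested at 20 µM; growth read once vehicle control cultures reached saturation at 30 °C; 1 = growth at the plate median or of vehicle wells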
Details: growth OD

Measured: normalized growth

CN1CCN(CCC=C2c3ccccc3Sc3ccc(S(=O)(=O)N(C)C)cc32)CC1
active: S. cerevisiae deletion strains, locus YLR268W, strain sec22, stronger effect = lower value 0.88 | S. cerevisiae deletion strains, locus YLR418C, strain cdc73, stronger effect = lower value 0.764 | S. cerevisiae deletion strains, locus YML032C, strain rad52, stronger effect = lower value 0.896 | S. cerevisiae deletion strains, locus YMR223W, strain ubp8, stronger effect = lower value 0.899 | S. cerevisiae deletion strains, locus YNL307C, strain MCK1, stronger effect = lower value 0.791 | S. cerevisiae deletion strains, locus YOR270C, strain vph1, stronger effect = lower value 0.763
inactive: S. cerevisiae deletion strains, locus YJR043C, strain POL32, stronger effect = lower value 1.01 | S. cerevisiae deletion strains, locus YJR066W, strain TOR1, stronger effect = lower value 0.922 | S. cerevisiae deletion strains, locus YKL009W, strain mrt4, stronger effect = lower value 0.971 | S. cerevisiae deletion strains, locus YKL068W, stronger effect = lower value 1.01 | S. cerevisiae deletion strains, locus YKL085W, strain MDH1 (second series), stronger effect = lower value 1 | S. cerevisiae deletion strains, locus YKL085W, strain MDH1, stronger effect = lower value 1 | S. cerevisiae deletion strains, locus YKL160W, strain elf1, stronger effect = lower value 0.97 | S. cerevisiae deletion strains, locus YKL190W, strain CNB1, stronger effect = lower value 1.02 | S. cerevisiae deletion strains, locus YKR001C, strain vps1, stronger effect = lower value 0.916 | S. cerevisiae deletion strains, locus YKR026C, strain gcn3, stronger effect = lower value 1.01 | S. cerevisiae deletion strains, locus YKR091W, strain srl3, stronger effect = lower value 1.01 | S. cerevisiae deletion strains, locus YLL001W, strain dnm1, stronger effect = lower value 0.906 | S. cerevisiae deletion strains, locus YLL026W, stronger effect = lower value 1 | S. cerevisiae deletion strains, locus YLL041C, strain sdh2, stronger effect = lower value 0.992 | S. cerevisiae deletion strains, locus YLR027C, strain aat2, stronger effect = lower value 0.982 | S. cerevisiae deletion strains, locus YLR039C, strain RIC1, stronger effect = lower value 1.27 | S. cerevisiae deletion strains, locus YLR058C, strain SHM2, stronger effect = lower value 1.01 | S. cerevisiae deletion strains, locus YLR102C, strain apc9, stronger effect = lower value 0.964 | S. cerevisiae deletion strains, locus YLR113W, strain HOG1, stronger effect = lower value 0.983 | S. cerevisiae deletion strains, locus YLR221C, strain rsa3, stronger effect = lower value 0.979 | S. cerevisiae deletion strains, locus YLR258W, strain gsy2, stronger effect = lower value 0.991 | S. cerevisiae deletion strains, locus YLR262C, strain YPT6 (second series), stronger effect = lower value 1.11 | S. cerevisiae deletion strains, locus YLR262C, strain YPT6, stronger effect = lower value 1.31 | S. cerevisiae deletion strains, locus YLR320W, strain mms22, stronger effect = lower value 0.893 | S. cerevisiae deletion strains, locus YLR330W, strain CHS5, stronger effect = lower value 1 | S. cerevisiae deletion strains, locus YLR342W, strain FKS1 (second series), stronger effect = lower value 0.99 | S. cerevisiae deletion strains, locus YLR342W, strain FKS1, stronger effect = lower value 0.954 | S. cerevisiae deletion strains, locus YLR357W, strain rsc2, stronger effect = lower value 0.983 | S. cerevisiae deletion strains, locus YLR370C, strain arc18, stronger effect = lower value 0.964 | S. cerevisiae deletion strains, locus YLR371W, strain rom2, stronger effect = lower value 0.976 | S. cerevisiae deletion strains, locus YLR384C, strain iki3, stronger effect = lower value 1.02 | S. cerevisiae deletion strains, locus YML016C, strain PPZ1, stronger effect = lower value 1 | S. cerevisiae deletion strains, locus YML120C, strain ndi1, stronger effect = lower value 0.984 | S. cerevisiae deletion strains, locus YML124C, strain tub3, stronger effect = lower value 0.988 | S. cerevisiae deletion strains, locus YMR058W, strain fet3, stronger effect = lower value 0.954 | S. cerevisiae deletion strains, locus YMR078C, strain ctf18, stronger effect = lower value 0.983 | S. cerevisiae deletion strains, locus YMR125W, strain sto1, stronger effect = lower value 1 | S. cerevisiae deletion strains, locus YMR129W, stronger effect = lower value 1.03 | S. cerevisiae deletion strains, locus YMR205C, strain PFK2, stronger effect = lower value 0.96 | S. cerevisiae deletion strains, locus YMR231W, strain pep5, stronger effect = lower value 1.02 | S. cerevisiae deletion strains, locus YMR263W, strain SAP30, stronger effect = lower value 1.02 | S. cerevisiae deletion strains, locus YMR307W, strain GAS1, stronger effect = lower value 1.07 | S. cerevisiae deletion strains, locus YNL067W, strain RPL9B, stronger effect = lower value 1.01 | S. cerevisiae deletion strains, locus YNL071W, strain lat1, stronger effect = lower value 0.978 | S. cerevisiae deletion strains, locus YNL183C, strain NPR1, stronger effect = lower value 0.946 | S. cerevisiae deletion strains, locus YNL209W, strain ssb2, stronger effect = lower value 0.972 | S. cerevisiae deletion strains, locus YNL233W, strain BNI4, stronger effect = lower value 1 | S. cerevisiae deletion strains, locus YNL248C, strain rpa49, stronger effect = lower value 0.942 | S. cerevisiae deletion strains, locus YNL250W, strain rad50, stronger effect = lower value 0.992 | S. cerevisiae deletion strains, locus YNL271C, strain bni1, stronger effect = lower value 0.986 | S. cerevisiae deletion strains, locus YNL298W, strain CLA4, stronger effect = lower value 0.977 | S. cerevisiae deletion strains, locus YNL322C, strain KRE1 (second series), stronger effect = lower value 0.996 | S. cerevisiae deletion strains, locus YNL322C, strain KRE1, stronger effect = lower value 1.01 | S. cerevisiae deletion strains, locus YNR049C, strain mso1, stronger effect = lower value 1.01 | S. cerevisiae deletion strains, locus YNR052C, strain pop2, stronger effect = lower value 0.971 | S. cerevisiae deletion strains, locus YOL006C, strain TOP1, stronger effect = lower value 0.983 | S. cerevisiae deletion strains, locus YOL012C, strain htz1 0.994 | S. cerevisiae deletion strains, locus YOL147C, strain pex11, stronger effect = lower value 0.959 | S. cerevisiae deletion strains, locus YOR001W, strain rrp6, stronger effect = lower value 0.977 | S. cerevisiae deletion strains, locus YOR061W, strain CKA2, stronger effect = lower value 1 | S. cerevisiae deletion strains, locus YOR069W, strain VPS5, stronger effect = lower value 1.01 | S. cerevisiae deletion strains, locus YOR070C, strain gyp1, stronger effect = lower value 0.991 | S. cerevisiae deletion strains, locus YOR080W, strain dia2, stronger effect = lower value 1.03 | S. cerevisiae deletion strains, locus YOR083W, strain WHI5, stronger effect = lower value 0.937 | S. cerevisiae deletion strains, locus YOR106W, strain vam3, stronger effect = lower value 1 | S. cerevisiae deletion strains, locus YOR136W, strain idh2, stronger effect = lower value 0.981 | S. cerevisiae deletion strains, locus YOR144C, strain elg1, stronger effect = lower value 0.988 | S. cerevisiae deletion strains, locus YOR184W, strain ser1, stronger effect = lower value 0.934 | S. cerevisiae deletion strains, locus YOR231W, strain MKK1, stronger effect = lower value 0.984 | S. cerevisiae deletion strains, locus YOR265W, strain rbl2, stronger effect = lower value 0.995 | S. cerevisiae deletion strains, locus YOR290C, strain snf2, stronger effect = lower value 0.913 | S. cerevisiae deletion strains, locus YOR316C, strain cot1, stronger effect = lower value 0.968 | S. cerevisiae deletion strains, locus YPL051W, strain arl3, stronger effect = lower value 0.95 | S. cerevisiae deletion strains, locus YPL078C, strain atp4, stronger effect = lower value 0.925 | S. cerevisiae deletion strains, locus YPL106C, strain sse1, stronger effect = lower value 0.947 | S. cerevisiae deletion strains, locus YPL240C, strain hsp82, stronger effect = lower value 0.999 | S. cerevisiae deletion strains, locus YPL256C, strain CLN2, stronger effect = lower value 0.965 | S. cerevisiae deletion strains, locus YPR119W, strain clb2, stronger effect = lower value 0.968 | S. cerevisiae deletion strains, locus YPR141C, strain kar3, stronger effect = lower value 1.02 | S. cerevisiae deletion strains, locus YPR163C, strain tif3, stronger effect = lower value 0.977 | S. cerevisiae deletion strains, locus YPR167C, strain met16, stronger effect = lower value 0.985 | S. cerevisiae deletion strains, strain wtn01, stronger effect = lower value 0.953 | S. cerevisiae strains, strain wild type, stronger effect = lower value 1.01
